Only some compounds are listed: those with a hit (about 1% of all), similar ones and a draw of the others.
cytoskel mod = cytoskeleton assembly modification. HUVEC TNFa F-actin phalloidin imaging, high content. 91,000 tested, 0.18% active. inhibition, % at 2 µM;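 active means inhibition above the batch mean plus 3 SD and confirmed as a hit by visual image inspection, cut at about 30% in these data, passing the limit was not always enough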
VCAM1 TNFa inh = reduces TNF alpha induced VCAM1 expression in HUVEC. HUVEC TNFa-induced VCAM-1 immunofluorescence, high-content imaging. inhibition, % at 2 µM. 95,000 tested, 0.48% active;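 active means inhibition above the batch mean plus 3 SD, with images confirmed as a hit by eye, cut at about 37% in these data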;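 further: 0% = TNF-stimulated DMSO wells and 100% = unstimulated control wells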
E-sel TNF inh = TNF alpha driven E-selectin expression inhibition; inhibition, % at 2 µM; HUVEC TNFa-induced E-selectin immunofluorescence, high content; 120,000 tested, 0.71% active;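 active means inhibition above the batch mean plus 3 SD, and confirmed as a hit on visual image review, cut at about 43% in these data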;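 further: 0% = TNF-stimulated DMSO wells and 100% = unstimulated control wells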
HUVEC tox TNFa = toxic to HUVEC cells under TNF alpha stimulation; cell count reduction, % at 2 µM; 93,000 tested, 0.17% active; HUVEC TNFalpha-stimulated, Hoechst cell count, imaging;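 active means cell count reduction exceeding the screen mean by over 5 SD, scaled to untreated wells per plate, cut at about 78% in these data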;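 further: cells counted after 24 h of TNF alpha exposure following the 1 h pretreatment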
Active calls of the source: *; · = no result given.

SMILES	cytoskel mod	VCAM1 TNFa inh	E-sel TNF inh	HUVEC tox TNFa
CN(C)/C=C(/C(=O)c1ccc(Cl)cc1)S(=O)(=O)c1ccc(Cl)cc1	19	14	-21	-2
Cn1cc(Cl)c(C(=O)NNC(=S)NCc2ccco2)n1	·	·	73*	·
Cc1ccc(SCC(=O)NC(=O)NCc2ccccc2)c(C)c1	·	·	12	·
Cc1nonc1NC(=O)CSc1nc(C2CCCCC2)nc2ccccc12	83*	24	8	0
NC(=S)N/N=C/c1ccc(-c2ccc(Cl)c(Cl)c2)o1	-5	68*	-1	8
Cc1ccnc(N2C(=O)C3C4CC(C(Br)C4Br)C3C2=O)c1 (centres undefined)	16	-2	54*	1
O=C(Oc1ccc(/C=N/Nc2ccccc2)cc1)c1ccccc1	4	9	58*	-10
COc1cccc(NC(=O)CSC2=C(C#N)C(c3ccco3)C3=C(CCCC3=O)N2)c1 (centres undefined)	-7	-5	·	36
COc1ccc(NC(=S)Nc2ccccc2)cn1	·	·	-11	·
CCOc1nc(N2CCOCC2)nc(N2CCOCC2)n1	·	·	-14	·
CCCn1c(SCC(=O)N2c3ccccc3Sc3ccccc32)nc2c1c(=O)n(C)c(=O)n2C	13	1	65*	-6
COc1ccc2nc(NC(=O)C(NS(=O)(=O)c3cccc4nsnc34)C(C)C)sc2c1 (centres undefined)	-9	13	1	86*
CCn1c2ccccc2c2nnc(SCCCn3c(=O)[nH]c4ccccc43)nc21	45	3	·	36
COCCNC(=O)c1ccccc1NS(=O)(=O)c1ccc(Br)s1	-14	-4	23	-9
Nn1c(SCC(=O)Nc2ccc3c(c2)OCCO3)nnc1C(F)(F)F	34*	1	·	-9
Clc1ccc(C2=Nn3c(nnc3-c3cccnc3)SC2)s1	-9	78*	·	72
C=CCn1c(COc2cccc(C)c2C)nnc1SCC(=O)N1CCN(c2ccccc2)CC1	·	·	68*	·
CC1CCN(CCC(=O)Nc2ccc3c(c2)CCC3)CC1	27	13	13	-38
CC(=O)c1cccc(NC(=O)N2CCC(NC(=O)C34CC5CC(CC(C5)C3)C4)CC2)c1	·	·	8	·
O=C(CCCNS(=O)(=O)c1ccc(Cl)c(Cl)c1)NCCc1ccccn1	·	·	-36	·
COc1cc(C(=O)N/N=C/c2ccsc2C)cc(OC)c1OC	-58	57*	-35	55
COc1ccc2[nH]c(=O)c(CN(C)C(=O)c3ccncc3)cc2c1	22	10	·	-19
CC(C)C(C(=O)O)N1CCS(=O)(=O)CC1 (centres undefined)	·	·	80*	·
N#Cc1ccc(-c2cccnc2)nc1SCc1ccc(Cl)c(Cl)c1	·	·	67*	·
CCc1nnc(NC(=O)C2CCCN(S(=O)(=O)c3ccc(OC)cc3)C2)s1 (centres undefined)	·	·	2	·
SMILES	cytoskel mod	VCAM1 TNFa inh	E-sel TNF inh	HUVEC tox TNFa
COCCOC(=O)c1[nH]c2c(c1C)C(=O)CC(c1ccc(F)cc1)C2 (centres undefined)	4	20	·	-23
CCNc1nc(C)nc2c1oc1ccccc12	-29	52	·	92*
COc1ccnc(Oc2ccc(Cl)cc2)c1C#N	·	·	1	·
COc1ccc(-c2nc(CSCC(=O)NCCC3=CCCCC3)c(C)o2)cc1OC	-24	14	-7	-3
Cc1c(C(=O)N2CCN(c3ccccc3F)CC2)sc2ncn(CC(=O)N3CCOCC3)c(=O)c12	88*	8	58	-10
CS(=O)(=O)c1ccc(S(=O)CC(=O)OCc2ccccc2)c([N+](=O)[O-])c1 (centres undefined)	·	·	100*	·
Cc1cc2nc(-c3ccc(SCc4ccc(C#N)cc4)nc3)[nH]c2cc1C	-9	-6	90*	5
O=C(O)/C=C/C(=O)N(Cc1ccc2c(c1)OCO2)C1CC(=O)N(CCc2ccccc2)C1=O (centres undefined)	·	·	-18	·
CCOC(=O)c1cnc2ccc(C(=O)OC)cc2c1Nc1cccc(C(=O)O)c1	·	·	3	·
C=CSc1sc(Cl)c(N(CC)CC)c1[N+](=O)[O-]	·	·	35	·
CCOC(=O)c1nnn(-c2ccc(OC)cc2)c1N	6	9	-6	8
COc1cc(/C=C/C(=O)N2CCCN(C(=O)/C=C/c3cc(OC)c(OC)c(OC)c3)CC2)cc(OC)c1OC	·	·	5	·
O=C(Nc1ccccc1)C1=C(c2ccccc2)S(=O)(=O)CCS1(=O)=O	·	·	100*	·
N#Cc1cccc(-n2c(-c3ccccc3)nnc2-c2ccccc2)c1C#N	-3	-1	100*	-10
CCc1c(C)nc(N)n2c(SCC(=O)Nc3ccccc3)nnc12	-13	8	-3	-9
COc1ccccc1N1C(=O)CCC1(C#N)c1ccc(Br)cc1 (centres undefined)	13	13	0	0
CC(C)c1ccc(NC(=O)c2cccc(Br)c2)cc1	·	·	11	·
O=C(c1cccc(F)c1)N1CCN(c2cc(N3CCCCC3)c(F)cc2[N+](=O)[O-])CC1	16	-5	51*	15
CCCCn1cnc2c1c(=O)[nH]c(=O)n2CCCC	35*	0	-5	-52
Cc1ccc2cc(C#N)c(N3CCCN(C(=O)C4CCCO4)CC3)nc2c1C (centres undefined)	·	·	6	·
CC1=NNC(=O)/C1=C\c1cn(-c2ccccc2)nc1-c1ccc(Cl)cc1	16	99*	17	84*
Cc1ccc(CNC(=O)Cn2ccc3ccccc3c2=O)o1	36*	-14	·	68
CC(C)Oc1ccc(C(=O)Nc2ccc(C(F)(F)F)n(C)c2=O)cc1	·	·	-8	·
CCOC(=O)c1ccc(-n2ccnc2)c(NC(=O)c2ccc(Cl)cc2)c1	·	·	62*	·
COCCCNC(=S)NC1CC2CCCC(C1)N2Cc1ccco1 (centres undefined)	68*	1	-12	-7
SMILES	cytoskel mod	VCAM1 TNFa inh	E-sel TNF inh	HUVEC tox TNFa
Cc1cc([N+](=O)[O-])nn1CCCC(=O)Nc1sc2c(c1C(N)=O)CCCC2	·	·	-5	·
CCCNC(=O)Cn1cnc2sc(C(=O)N3CCN(c4ccc(F)cc4)CC3)c(C)c2c1=O	-5	6	·	-7
Cc1ccc(/C=C/C(=O)N2CCC(Cc3ccccc3)CC2)cc1	·	·	-7	·
CCN(CC)S(=O)(=O)c1cccc(NC(=O)c2cc(=O)[nH]c3ccccc23)c1	·	·	10	·
COCCCNC(=O)c1cc2c(=O)n3cc(C)ccc3nc2nc1NCC1CCCO1 (centres undefined)	·	·	-5	·
CC(C)c1ccc2[nH]c(O)c(N=NC(=O)c3cccc(S(=O)(=O)N4CCCCC4)c3)c2c1	·	·	12	·
O=C(/C(=C/c1ccc(Cl)cc1)c1nc2ccccc2[nH]1)c1cccs1	12	52*	-14	-6
S=c1[nH]nc(COc2ccc3c(c2)OCO3)n1-c1ccccc1	4	97*	-35	-8
O=C(CCN1C(=O)C2C3C=CC(C3)C2C1=O)NCC1CCCO1 (centres undefined)	69*	10	·	-50
CCOc1ccc(Nc2cc(C)nc(N3CCOCC3)n2)cc1	-7	-1	-1	-41
Cc1ccc(CS(=O)(=O)Cc2ccc(C(=O)NCc3ccco3)o2)cc1	5	-7	8	-41
COc1ccc2c(c1)C1CC(C)(NC(=O)C1S(=O)(=O)c1ccc(F)cc1)O2 (centres undefined)	·	·	77*	·
C#CCN1C(=O)C(O)(CC(=O)c2cccc(OC)c2)c2ccccc21 (centres undefined)	-18	11	85*	-13
COC(=O)c1sccc1NC(=O)c1ccc(Br)s1	-5	53*	-2	0
Cc1ccc2[nH]c3c(c2c1)CCCC3=O	-24	11	-7	14
C=CCc1ccccc1OCC(O)CNC (centres undefined)	67*	56*	4	94*
Cc1ccc(S(=O)(=O)c2cc(C#N)c(=O)[nH]c2N)cc1	62*	-4	9	-23
Cc1cccc(OCc2nnc(N)s2)c1C	26	-8	71*	-17
O=C(OCC1CC(c2ccccn2)=NO1)c1ccc(Br)cc1 (centres undefined)	·	·	96*	·
CC(C)(C)SCCNC(=O)CN(c1ccc(F)cc1)S(C)(=O)=O	-36	90*	·	79*

Compound activity from PubChem BioAssay.
